# From PubChem BioAssay
# Pf growth 96h – P. falciparum growth inhibition at 96 hours; P. falciparum luciferase reporter growth, 96 h; actives 6.9% (n = 320,000); Potency, µM (top dose mostly 28.7 µM), for inactives: at the top dose activity change, negative = inhibition, hits mostly inhibitors; AID 504834; further: potency means the concentration at half of the fitted maximal effect; on the % scale 0 is the no-effect control and ±100 the full control effect
#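 P. falciparum expressing integrated firefly luciferase, in erythrocytes at 2% hematocrit, 0.05% parasitemia, incubated with compounds 96 h at 37 C, 5% CO2. Growth inhibition read as loss of luminescence; two-generation exposure targets delayed-death apicoplast inhibitors.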
# Shiga inhibitor – Shiga toxin inhibition; Vero cells, Shiga toxin protein synthesis inhibition reporter; inhibition, % at 38.7 µM; actives 9.2% (n = 290,000); in the data active means inhibition mostly above about 28%, no sharp cut-off; inactive means mostly below about 43%; further: 0% is about no effect
# Pf growth 48h – P. falciparum growth inhibition at 48 hours (one generation); P. falciparum luciferase growth in erythrocytes, 48 h; Potency, µM (highest dose often 28.7 µM), for inactives: at the highest dose activity change, negative = inhibition, hits mostly inhibitors; actives 5.9% (n = 310,000); further: potency means the concentration at half of the fitted maximal effect; on the % scale 0 is the no-effect control and ±100 the full control effect
#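 A one-generation exposure of luciferase-tagged malaria parasites in RPMI 1640/Albumax erythrocyte culture, 37 C and 5% CO2. Inhibition is inferred from decreased luminescence after adding detection reagent.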
# SARS PLpro yeast – blocks SARS-CoV papain-like protease in a yeast assay. S. cerevisiae expressing SARS-CoV PLpro, growth rescue. Potency, µM (top dose mostly 32.9 µM), inactives show top-dose activity, positive = growth rescue, hits mostly activators. actives 0.19% (n = 330,000); calls by dose curve; further: potency means the concentration at half of the fitted maximal effect; 0% is about no effect; nearly all actives have a fitted effect of over 55% in size
# AMA1 RON2 block – disrupts binding of P. falciparum AMA1 to RON2 | AlphaScreen AMA1-biotinylated RON2 peptide binding | Potency, µM (doses to about 58.2 µM), inactives show top-dose activity change, negative = inhibition, most hits filed as inhibitors | actives 0.2% (n = 360,000);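 further: potency means the concentration at half of the fitted maximal effect; 0% = vehicle wells and -100% = peptide control; nearly all actives have a fitted effect of over 45% in size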
#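 AMA1 (3D7) with his tag at 25 nM final met compounds first, then biotinylated RON2 peptide at 25 nM; detection used donor plus acceptor beads, 10 µg/mL apiece, read by AlphaScreen after 30 min at room temperature.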
# Cycloheximide cs – counter-screen hit for Shiga toxin inhibitors, cycloheximide; cell reporter, cycloheximide protein synthesis inhibition counterscreen; max response, %; actives 12% (n = 300,000); AID 2314; in the data active means max response mostly above about 13%, no sharp cut-off; inactive means mostly below about 14%; further: read at 38.3 µM for the half of the compounds with a filed dose; 0% is about no effect
# Active calls of the source: *; ? = inconclusive; · = not tested or not shown; [ ] = another dose, or the depositor's remark. Only some compounds are listed: those with a hit (about 19% of all), similar ones and a draw of the others. Unless noted, the call rests on the fitted dose curve; in most records, active means well fitted curve in the direction sought with a large enough effect; inconclusive means small, poorly fitted or top-dose-only effect, or another doubt; inactive means no such curve, though single readings can be large; an effect the other way counts as inactive or inconclusive.
SMILES,Pf growth 96h,Shiga inhibitor,Pf growth 48h,SARS PLpro yeast,AMA1 RON2 block,Cycloheximide cs
COc1ccc(O)c(/C=N/NC(=O)c2cccc(N3CCCC3=O)c2)c1,33%,18,?,15%,75%,3
CN(Cc1ccccc1)C(=O)c1ccc(NC(=O)Cc2cccc(NC(=O)C3CCN(C(=O)C4CCCC4)CC3)c2)cc1,5.9µM*,·,?,-4%,-4%,·
Cc1cccc(CCN=c2c([N+](=O)[O-])nn(-c3ccccc3)n2O)c1,?,12,?,-11%,-23%,12
Cc1c(C(=O)NC(C)c2ccccc2)c(-c2ccccc2)nn1-c1ccccc1 (stereo not drawn),?,-5,10µM*,-11%,-1%,-5
CN(C)CCCCCCN(C)C,-8%,·,3%,·,·,·
Cn1c(=O)c2c(nc(NCc3ccc4c(c3)OCO4)n2Cc2ccc(F)cc2)n(C)c1=O,13µM*,-11,12µM*,-3%,?,-2
CCCn1c(SCC(=O)N2CC(=O)Nc3ccccc32)n[nH]c1=O,·,·,·,16%,-10%,·
CCc1nc(SCC(=O)Nc2ccc(F)cc2F)c2c(=O)n(C)c(=O)n(C)c2n1,35%,-13,3%,-4%,-13%,0
O=S(=O)(Nc1ccccc1)c1cccc2nsnc12,8.3µM*,11,5%,?,0%,-1
CCOc1cc(/C=C/C(=O)N(CC)CC(=O)NCc2cccs2)cc(Cl)c1OC,-20%,·,?,-6%,6%,·
c1ccc(Cn2c(SCc3cn4cccnc4n3)nnc2-c2ccco2)cc1,12µM*,-19,27%,-9%,-21%,2
CCOC(=O)c1ccc2nc(NC(=O)c3cccs3)sc2c1,292%,44*,141%,-7%,-6%,39*
Cc1cc2ccccc2c(=O)n1CC(=O)NCCC1=CCCCC1,?,16,13%,-1%,3%,-1
O=C(NCc1csc(-c2ccccc2)n1)c1cc(F)cc2c1OCOC2,55%,83*,64%,0%,-5%,45*
Cn1c(CN2CCCCC2)nc2cc(NC(=O)c3ccccc3Cl)ccc21,-11%,72*,?,-1%,17%,44*
COc1ccc(-c2nc(CS(=O)CC(=O)NCc3ccc4c(c3)OCO4)c(C)o2)cc1 (stereo not drawn),4.7µM*,20,·,7%,0%,-2
COC1CCN(C(=O)c2ccc3oc(Cc4ccc(Cl)cc4)nc3c2)CC1,220%,-4,-4%,0%,10%,10
Cc1cccc(N2CC(C(=O)Nc3ccc4c(c3)OCCO4)CC2=O)c1C (stereo not drawn),24%,71*,7%,1%,-1%,11
COC1=CCC2([N+](=O)[O-])CN(CCO)CC1([N+](=O)[O-])C2 (stereo not drawn),?,20,23%,30%,-7%,11
CCC(=O)N1CCN(c2ccc(NC(=O)c3ccc4ccccc4c3)cc2)CC1,?,21,-19%,1%,-3%,8
O=C(/C=C/[C@H]1O[C@@H](n2ccc(=O)[nH]c2=O)[C@H](O)[C@@H]1O)NCCN1CCCC1,·,·,·,·,2%,·
Cc1ccc(NC(=O)c2snnc2C)cc1Cl,?,26,19%,-3%,-15%,12*
CCCCCCCCN1C(=O)[C@H](CC(=O)NCCc2ccccc2OC)C[C@@]2(C(=O)OC)CC(C)(C)CC=C12,·,·,·,·,-11%,·
CN(C)/C=C/c1onc(-c2ccccc2Cl)c1C#N,32%,69*,78%,-3%,-1%,42*
Cc1cc(C)n(C(=O)/C(C#N)=N/Nc2cc(Cl)cc(Cl)c2)n1,?,20,12µM*,-32%,-2%,-7
SMILES,Pf growth 96h,Shiga inhibitor,Pf growth 48h,SARS PLpro yeast,AMA1 RON2 block,Cycloheximide cs
CCOC(=O)c1ccc2nc3c(cc2c1)CCS3,-12%,71*,71%,-8%,40%,48*
Cc1nc2ccccc2c(=O)n1/N=C/c1ccccc1Cl,67%,72*,68%,-5%,6%,33*
O=C(Cc1ccsc1)Nc1ccc(S(=O)(=O)C(F)F)cc1,26%,49*,14%,-2%,25%,23*
COc1cccc(OC)c1C(=O)N=c1sc2cc(S(C)(=O)=O)ccc2n1C,?,-7,-1%,-2%,-8%,-3
O=C(c1cc2ccccc2o1)c1nc2c(n1O)CCCCC2,·,83*,55%,?,1%,47*
O=C(Nc1ccncc1)c1ccc2c(c1)OCCO2,-7%,66*,46%,-9%,4%,31*
Cc1nc2ccc(NC(=O)NCCO)cc2s1,13%,35,26%,2%,-7%,20*
COc1ccc(N2CCN(C(=O)CN(c3ccc(OC)cc3)S(=O)(=O)c3ccccc3)CC2)cc1,-8%,-2,12µM*,-1%,?,-2
O=C(O)c1ccc2c(c1)S(=O)(=O)c1cc(N3CCN(c4ncccn4)CC3)ccc1C2=O,·,·,·,·,20%,·
COc1ccccc1Nc1cc(C(=O)NC2CCCC2)c2ccccc2n1,?,-5,0%,1%,10%,-4
COc1ccc(-n2cc(CN3CCCC3)c(-c3cccc(F)c3)n2)cc1,249%,-7,?,0%,10%,9
CCSCc1nnc(SCC(=O)Nc2ccc(OC)cc2)n1C,?,23,13%,0%,8%,17
O=C(Nc1ccc2c(c1)OCCO2)c1cccc(Cl)c1,?,·,30%,-13%,16%,44*
CCN(c1cccc(C)c1)c1nc2ccsc2c(=O)s1,8.3µM*,-24,8%,-4%,62%,-1
Cc1ccc(C)c(CC(=O)N2CCCC(c3cc(C(=O)NCc4ccccc4)no3)C2)c1 (stereo not drawn),·,·,·,·,-11%,·
CN1CCN(C(=O)c2cc3cc(F)ccc3[nH]2)CC1,0%,-7,15µM*,0%,-4%,16
OC1(c2ccc(Cl)cc2)CCN(Cc2cn[nH]c2-c2ccccc2)CC1,9.3µM*,-6,?,0%,6%,7
Cc1ccc(-c2csc(NC(=O)CSC3=NCCS3)n2)cc1,263%,69*,52%,-31%,7%,50*
Cc1ccc(-c2cc(C(=O)Nc3cc(C)ccc3C)[nH]n2)c(O)c1,?,30*,?,30%,87%,18*
O=C(CCNC(=O)c1ccco1)NC(Cc1c[nH]c2ccccc12)C(=O)O (stereo not drawn),36%,·,5%,-3%,8%,·
O=C(Nc1c(F)c(F)c(F)c(F)c1F)c1ccc(Br)o1,·,·,·,·,-13%,·
